# The source made the active and inactive calls. Rule as the data show it, unless noted: active = inhibition above about 80%; inactive = the rest.
# Assays:
# [1] = LFS_MB_P medulloblastoma growth inhibition, cell-based, chromothripsis tumors, cisplatin or BGB combos (AID 1671449); details: LFS_MB_P medulloblastoma cells;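 also: cells exposed for 96 hours; 0% = vehicle DMSO and 100% = killing by high DMSO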
# [2] = HDN33 neuroblastoma growth inhibition, cell-based, chromothripsis tumors, cisplatin or BGB combos (AID 1671450); details: HDN33 neuroblastoma cells, stronger effect = higher value;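 also: cells exposed to compound for four days; 0% = vehicle DMSO and 100% = cell killing by high DMSO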
# [3] = ICB984 medulloblastoma cell growth inhibition, synergistic combos for chromothripsis tumors, cisplatin or BGB combos (AID 1671451; call rule not given here;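 also: cells exposed for 96 hours before readout; 0% = vehicle DMSO and 100% = killing by high DMSO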); details: ICB984 medulloblastoma cells, drug combinations, stronger effect = higher value
# [4] = LFS_MB_1R medulloblastoma cell growth inhibition, synergistic combos for chromothripsis tumors, cisplatin or BGB combos (AID 1671452); details: LFS_MB_1R medulloblastoma cells, stronger effect = higher value;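 also: cells exposed for 96 hours before readout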
# [5] = HTB85 osteosarcoma cell growth inhibition, synergistic combos for chromothripsis tumors, BGB or cisplatin IC20 combos (AID 1671453); details: HTB85 osteosarcoma cells, drug combinations, stronger effect = higher value;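 also: cells exposed for 96 hours before readout; 0% = vehicle DMSO and 100% = high DMSO killing control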
# [6] = CRL2098 osteosarcoma cell growth inhibition, synergistic combos for chromothripsis tumors, BGB or cisplatin IC20 combos (AID 1671454); details: CRL2098 osteosarcoma cells, drug combinations, stronger effect = higher value;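 also: cells exposed for 96 h before readout; 0% = vehicle DMSO and 100% = killing by high DMSO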
# [7] = HD-MB03 medulloblastoma cell growth inhibition, synergistic combos for chromothripsis tumors, BGB or cisplatin IC20 combos (AID 1671455; in the data active = inhibition above about 83%;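 also: 0% = vehicle DMSO and 100% = high DMSO as cytotoxic control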); details: HD-MB03 medulloblastoma cells, stronger effect = higher value
# [8] = UWB1.289 ovarian carcinoma cell growth inhibition, synergistic combos for chromothripsis tumors, BGB or cisplatin combos (AID 1671456); details: UWB1.289 ovarian carcinoma cells, stronger effect = higher value;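 also: cells exposed to compound for four days; 0% = vehicle DMSO and 100% = killing by high DMSO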
# [9] = LFS_MB_2R medulloblastoma cell growth inhibition, synergistic combos for chromothripsis tumors, cisplatin combos (AID 1671457); details: LFS_MB_2R medulloblastoma cells, stronger effect = higher value;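 also: cells exposed to compound for four days before readout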
# [10] = MDA-MB-436 breast carcinoma cell growth inhibition, synergistic combos for chromothripsis tumors, BGB or cisplatin combos (AID 1671458; call rule not given here;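 also: cells exposed for 96 hours; 0% = vehicle DMSO and 100% = killing by high DMSO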); details: MDA-MB-436 breast carcinoma growth inhibition, drug combinations, stronger effect = higher value
# [11] = UWB1.289_BRCA1 ovarian cancer growth, cell-based, BGB or cisplatin combinations (AID 1671459); details: UWB1.289 BRCA1 ovarian carcinoma, drug combinations, stronger effect = higher value
# [12] = human astrocyte viability loss, single and combined drugs, cytotoxicity control for chromothriptic childhood tumor combination screen, cell-based, BGB or cisplatin IC20 combos (AID 1671460); details: Human astrocytes, drug combinations, stronger effect = higher value;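 also: cells exposed to compounds for 96 hours before viability readout; 0% = vehicle and 100% = killing control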
# [13] = growth inhibition of BT084 medulloblastoma cells, cell-based, ICGC_MB145, cisplatin and BGB IC40 combos (AID 1671461); details: drug combinations, stronger effect = higher value;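 also: cells exposed to drugs for 96 hours; 0% = vehicle DMSO and 100% = high DMSO full killing control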
# [14] = growth inhibition of RCMB18 medulloblastoma cells, cell-based, cisplatin and BGB IC40 combos (AID 1671462); details: stronger effect = higher value;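 also: cells exposed to compound for four days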
# [15] = growth inhibition of CRL1545 osteosarcoma cells, cell-based, cisplatin and BGB IC20 combos (AID 1671464); details: stronger effect = higher value;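 also: cells exposed to compound for 96 hours before readout; 0% = vehicle DMSO and 100% = high DMSO killing control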
# [16] = measured here: combination with BGB IC40, at 0.05 µM
# [17] = measured here: with BGB IC20 combination, at 0.5 µM
# [18] = measured here: with cisplatin IC20 combination, at 0.5 µM
# [19] = measured here: combination with cisplatin, at 0.5 µM
# [20] = measured here: combination with cisplatin, at 5 µM
compound,measurement,setting,value
COc1nc(N)nc2c1ncn2[C@@H]1O[C@H](CO)[C@@H](O)[C@H]1O,inhibition,"[1]; at 0.5 µM, stronger effect = higher value",4.72% (inactive)
same,inhibition,"[1]; measured here: combination with BGB IC20, at 0.005 µM",15.5%
same,inhibition,"[1]; measured here: combination with BGB IC40, at 0.005 µM",9.31%
same,inhibition,[1]; [16],-38.6%
same,inhibition,"[1]; measured here: combination with cisplatin, at 0.5 µM, stronger effect = higher value",58.9%
same,inhibition,"[1]; measured here: combination with cisplatin, at 5 µM, stronger effect = higher value",5.54%
same,inhibition,"[2]; BGB combo, at 5 µM",-39.7%
same,inhibition,[2]; at 0.5 µM,-10.9% (inactive)
same,inhibition,"[2]; cisplatin combo, at 5 µM",-30.3%
same,inhibition,[2]; [17],-0.293%
same,inhibition,[2]; [18],-13.5%
same,inhibition,"[2]; single agent, at 5 µM",-2.81%
same,inhibition,"[3]; BGB IC20 combo, at 0.005 µM",-28.6%
same,inhibition,"[3]; BGB IC40 combo, at 0.005 µM",-6.48%
same,inhibition,"[3]; BGB IC40 combo, at 0.05 µM",-21%
same,inhibition,[3]; at 0.5 µM,-21.1% (inactive)
same,inhibition,"[3]; cisplatin combo, at 0.05 µM",-25.3%
same,inhibition,"[3]; cisplatin combo, at 0.5 µM",-22.6%
same,inhibition,"[3]; cisplatin combo, at 5 µM",-28.5%
same,inhibition,"[3]; measured here: 5 uM single agent, at 5 µM",-19.6%
same,inhibition,[4]; at 0.5 µM,-13.7% (inactive)
same,inhibition,[4]; [16],-35.3%
same,inhibition,[4]; [19],-34.3%
same,inhibition,[4]; [20],-13.1%
same,inhibition,[5]; at 0.5 µM,-19.2% (inactive)
same,inhibition,"[5]; measured here: with BGB IC20, at 0.5 µM",-19.6%
same,inhibition,"[5]; measured here: with BGB IC20, at 5 µM",-25.8%
same,inhibition,"[5]; measured here: with cisplatin IC20, at 0.5 µM",-42.1%
same,inhibition,"[5]; measured here: with cisplatin IC20, at 5 µM",-37.2%
same,inhibition,"[5]; single agent, at 5 µM",-10.5%
same,inhibition,[6]; at 0.5 µM,-31.4% (inactive)
same,inhibition,"[6]; measured here: combination with BGB at IC20, at 0.5 µM",-18.4%
same,inhibition,"[6]; measured here: combination with cisplatin at IC20, at 0.5 µM",-84.8%
same,inhibition,[7]; at 0.5 µM,-9.1% (inactive)
same,inhibition,"[7]; measured here: combo with BGB at IC20, at 0.5 µM",-11%
same,inhibition,"[7]; measured here: combo with cisplatin at IC20, at 0.5 µM",-9.78%
same,inhibition,[8]; at 0.5 µM,-10.1% (inactive)
same,inhibition,"[8]; measured here: inhibition with BGB combination, at 0.05 µM",-8.96%
same,inhibition,"[8]; measured here: inhibition with cisplatin combination, at 0.05 µM",-25.3%
same,inhibition,[9]; at 0.5 µM,-9.84% (inactive)
same,inhibition,[9]; [19],-1.3%
same,inhibition,[9]; [20],9.04%
same,inhibition,[10]; at 0.5 µM,-1.85% (inactive)
same,inhibition,"[10]; measured here: BGB combination, at 0.5 µM",1.63%
same,inhibition,"[10]; measured here: BGB combination, at 5 µM",-10.7%
same,inhibition,"[10]; measured here: cisplatin combination, at 0.5 µM",-1.11%
same,inhibition,"[10]; measured here: cisplatin combination, at 5 µM",-9.18%
same,inhibition,"[11]; BGB combination, concentration series, at 5 µM",-2.42%
same,inhibition,[11]; at 0.5 µM,-5.52% (inactive)
same,inhibition,"[11]; cisplatin combination, concentration series, at 5 µM",1.78%
same,inhibition,[12]; at 0.5 µM,-6.61% (inactive)
same,inhibition,"[12]; measured here: combo with BGB IC20, at 0.5 µM",-1.7%
same,inhibition,"[12]; measured here: combo with cisplatin IC20, at 0.5 µM",-14.9%
same,inhibition,[13]; at 0.5 µM,7.93% (inactive)
same,inhibition,"[13]; cisplatin combination, at 0.5 µM",-30.4%
same,inhibition,"[13]; cisplatin combination, at 5 µM",16.2%
same,inhibition,"[13]; measured here: BGB IC40 combination 0.05 uM, at 0.05 µM",42.2%
same,inhibition,"[13]; single agent, at 5 µM",-18%
same,inhibition,[14]; at 0.5 µM,-13.9% (inactive)
same,inhibition,"[14]; cisplatin combo, at 5 µM",-23.5%
same,inhibition,"[14]; measured here: BGB IC40 combination, at 0.05 µM",-4.14%
same,inhibition,[14]; [19],-19%
same,inhibition,"[14]; single agent, at 5 µM",15.2%
same,inhibition,[15]; at 0.5 µM,-24.6% (inactive)
same,inhibition,[15]; [17],-20.2%
same,inhibition,[15]; [18],-28.8%
same,inhibition,"[15]; single agent, at 0.05 µM",-9.67%
same,inhibition,"[15]; single agent, at 5 µM",-66.7%

# — PubChem BioAssay
